Measurements from paper PMC7819943, “Rice protein-binding microarrays: a tool to detect cis-acting elements near promoter regions in rice”.
Over roughly 68,000 sequences, “fluorescence intensity (a.u.)” has its median near 9,100; the highest 2% begin near 16,000. Only a selection was taken, and the highest values are over-represented in it overall.

Biological target: OsWRKY34 (Oryza sativa, UniProt Q0JBA9 1-250)
Experiment: protein-binding microarray (RPBM); PBS, 2% BSA, 51.3 ng/ul salmon testes DNA, 50 uM zinc acetate, 200 nM TF, 25 C, 1 h; high values mean tight binding
Conditions: protein: recombinant; tags: N-terminal polyhistidine and DsRed monomer fusion (pET32a); label: CyDye5-dUTP incorporated in the synthesized complementary strand; 3' TTTTT single-stranded linker to array surface; dsDNA, one strand shown
Method in brief: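 Per-feature fluorescence intensity (arbitrary units), read on an Axon 4000B scanner, is the binding signal. Transcription factors carrying an N-terminal polyhistidine tag and DsRed fusion were expressed in E. coli BL21-CodonPlus and purified on Ni–NTA. A custom Agilent array, made double-stranded by primer extension with Cy5-dUTP and blocked with 2% BSA, was incubated with 200 nM protein in PBS, 2% BSA, salmon testes DNA and 50 µM zinc acetate at 25 °C for 1 h and then washed.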

OsWRKY34, sequence (Q0JBA9 entry or part of it): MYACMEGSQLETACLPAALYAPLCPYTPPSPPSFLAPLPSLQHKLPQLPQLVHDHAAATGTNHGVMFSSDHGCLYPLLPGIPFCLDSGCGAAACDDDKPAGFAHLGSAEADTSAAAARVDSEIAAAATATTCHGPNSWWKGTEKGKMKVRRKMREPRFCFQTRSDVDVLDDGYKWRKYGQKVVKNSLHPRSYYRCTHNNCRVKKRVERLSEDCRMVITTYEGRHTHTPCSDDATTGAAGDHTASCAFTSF

Sequence	binding signal
GTATGGTACAGCACATTTCTCTGTTCAAGTGTTCATTATGCGGAGTCACCTAGTGCAG	8610 fluorescence intensity (a.u.)
CCCGTTGACCCAAATTTTCGTTCTCCTCACCGAGTATAGTCGGAGTCACCTAGTGCAG	17200 fluorescence intensity (a.u.)
AGTAGGTTGTTGGTTTTGTACCTTTGGGCTCTTTGCCTTTCGGAGTCACCTAGTGCAG	10900 fluorescence intensity (a.u.)
TTGCAAAATTTAAAATTATGTTGTCATTGTAATATATTTTCGGAGTCACCTAGTGCAG	8440 fluorescence intensity (a.u.)
TATACTCCTTATCTTGGATTGGTAGTCTTTAGTTTGCTTTCGGAGTCACCTAGTGCAG	9320 fluorescence intensity (a.u.)
ATGGTGGCCGGTCTTTTTTCCTCTTCGCTCGATGCCAAAACGGAGTCACCTAGTGCAG	8270 fluorescence intensity (a.u.)
GTTGGGGTGGAGGGCTGCTCCAGGTGAGAGGGCTGGGCATCGGAGTCACCTAGTGCAG	9900 fluorescence intensity (a.u.)
GGTGACCATTCCTAGTTTCCTACCCCTCATGTTTTTCTTTCGGAGTCACCTAGTGCAG	17000 fluorescence intensity (a.u.)
TTAGCACATGTTTGACCGTTCGTCTTATTCAAAATTTTTTCGGAGTCACCTAGTGCAG	12600 fluorescence intensity (a.u.)
TCTCAGCAGGGGAGGGGAGGGGAGGGGATCCTGGTGAGGTCGGAGTCACCTAGTGCAG	15700 fluorescence intensity (a.u.)
CTTCTGCTTGGTGTGTTGTGTGTTTTACCTTGAGTTATCTCGGAGTCACCTAGTGCAG	8480 fluorescence intensity (a.u.)
ACCAGCTTTCTTTCTCGTGCTTTCCTCTTCTTCTTTTTTTCGGAGTCACCTAGTGCAG	10900 fluorescence intensity (a.u.)
CCCGTTCTAATTCAGTTTCTCCCTTTCTTACCGCATGTACCGGAGTCACCTAGTGCAG	8490 fluorescence intensity (a.u.)
TCAGTGTCGGCCGCGATGTCTTTGCAGCTTTGCTGGTTTTCGGAGTCACCTAGTGCAG	8090 fluorescence intensity (a.u.)
CTCTGAATGGCCTTGTCACCCTTTTTATTCATTCATGCTCCGGAGTCACCTAGTGCAG	9200 fluorescence intensity (a.u.)
GGTGGGCGGAGTGGGAGGGGAGGCATCGGCGCCTCGGTGGCGGAGTCACCTAGTGCAG	16800 fluorescence intensity (a.u.)
TTTTGCTACTCCTTCGTTCTCAGTATCCAAATTTAAATTTCGGAGTCACCTAGTGCAG	9900 fluorescence intensity (a.u.)
TGTGAGTAGTTTGTGGTTGGGAGTGTAACGGGTGGGGTGGCGGAGTCACCTAGTGCAG	16900 fluorescence intensity (a.u.)
CCTTCACCTGGTAATCATTTCGATGCATTCATTTCCCTATCGGAGTCACCTAGTGCAG	8470 fluorescence intensity (a.u.)
TAACACCCAACACTTACACTCTGGCATTTTGGAGGTCTTGCGGAGTCACCTAGTGCAG	8990 fluorescence intensity (a.u.)
GGTGGCGGTTGCGGGTGGAGGGCCGCGGCGGTGCGACGAACGGAGTCACCTAGTGCAG	8480 fluorescence intensity (a.u.)
TATATTGTCTGTTTTCTCTTGAATCTTTCCTATCCAGTAGCGGAGTCACCTAGTGCAG	8490 fluorescence intensity (a.u.)

Sequence	binding signal
CTGTTGTTCTGTATATTGTGGTGGGTGTTGATTTGCGGGTCGGAGTCACCTAGTGCAG	12800 fluorescence intensity (a.u.)
TCTCACTCTCTCACACACACACTCTCTCTCTCTGCTAGCTCGGAGTCACCTAGTGCAG	9820 fluorescence intensity (a.u.)
ACAGGAGAGTGATTACTTTTGCATTATTAATTGATGTTGTCGGAGTCACCTAGTGCAG	8400 fluorescence intensity (a.u.)
GTTGCGGGGTGGGTGGTGGCGTTGCGGGAGGAGGAGGGAGCGGAGTCACCTAGTGCAG	23100 fluorescence intensity (a.u.)
GGACGGCGGCGAGCGGCGAGGAGGAGGCGGGGAGGTGGGACGGAGTCACCTAGTGCAG	9580 fluorescence intensity (a.u.)
TTGTGGCAATGGCGGCGGTGGCGGTGGCGGTTGGGGTGGCCGGAGTCACCTAGTGCAG	11500 fluorescence intensity (a.u.)
TCTTCTTCTTGTTGTTCTTGTTCTTTCTTCTTCCCCTTTTCGGAGTCACCTAGTGCAG	18800 fluorescence intensity (a.u.)
ATCAGCCTCATGCCCTTGTAGTCCATCGATCTGTCAGATCCGGAGTCACCTAGTGCAG	13300 fluorescence intensity (a.u.)
GAGTCATAGTAGTGTAGTAGTGGGTCAACTCAGTCAAGTCCGGAGTCACCTAGTGCAG	8290 fluorescence intensity (a.u.)
GTTCTTGGTTCCTGCATTTCTTTTCTTTTTTGCCTTTGTTCGGAGTCACCTAGTGCAG	11300 fluorescence intensity (a.u.)
AACAGTTGACGCAGGTGGCAGAGTTGCTAGTTCTTGCCCTCGGAGTCACCTAGTGCAG	61500 fluorescence intensity (a.u.)
GCCGTATTTGTTTTTTTGGGATTTGGGGTTTGGATACTTGCGGAGTCACCTAGTGCAG	18700 fluorescence intensity (a.u.)
TTGTAGTACTAGGTCGTATCTAATACTAGTTGATTTTTTACGGAGTCACCTAGTGCAG	8190 fluorescence intensity (a.u.)
CTTTTCTCATCCCTTTTGTTTCTTCACTCCGGCTCACCGCCGGAGTCACCTAGTGCAG	8230 fluorescence intensity (a.u.)
GTTTGTTGCAGTTTGGTGTGTATGTTTGTTGCACTTTGATCGGAGTCACCTAGTGCAG	9920 fluorescence intensity (a.u.)
ATCACGGAGGAGGCGTTCGGGGAGGGAGGGTGGGGCGCGCCGGAGTCACCTAGTGCAG	24400 fluorescence intensity (a.u.)
TCCCTAAATGTTTAACGTCGTTGACTTTTTAAAATATGTTCGGAGTCACCTAGTGCAG	21000 fluorescence intensity (a.u.)
ACCTCTTATTTGACTTTTTCACTATTTTGAAATACGAAAACGGAGTCACCTAGTGCAG	9360 fluorescence intensity (a.u.)
TGTGCCGCTCCGTCGTGCTCTTCGTCGCGCCACTCATCCTCGGAGTCACCTAGTGCAG	9080 fluorescence intensity (a.u.)
CCTCGCTCCGTCGCTCACAACCCGTCTCCTGCTCGATCCGCGGAGTCACCTAGTGCAG	9140 fluorescence intensity (a.u.)
TTTTGGTACGTTATTAGTGTGTGTATCAGTTTTTAAGTTCCGGAGTCACCTAGTGCAG	9430 fluorescence intensity (a.u.)
GGTTAGGTTTTTTTATAGAGGGAGTAGTATGCAATTATTTCGGAGTCACCTAGTGCAG	9450 fluorescence intensity (a.u.)
